The structures appear in SMILES notation. The campaign covered roughly 2,400 compounds. About 750 (31%) were called active.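 Rule for the calls: active = median signal gain over dofetilide-blocked control wells reaching their mean plus 3 SD, so readout 1 at least 0; inactive = the rest.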 This is one part of the list.

Consider 51 compounds from PubChem BioAssay AID1835 (Johns Hopkins Ion Channel Center, 2009).

The test deals with Voltage-gated inwardly rectifying potassium channel KCNH2 (Homo sapiens) (UniProt Q12809). As to the kind of experiment: modulators restoring hERG flux under dofetilide – cell-based, thallium flux, duplicate retest, dofetilide IC70, confirmation (AID 1835). As to conditions: hERG cell line, FluxOR thallium flux, dofetilide-blocked; at 10 µM; active compounds read high. (In general: The hERG channel carries a current that helps repolarise heart muscle cells.)
Sequence of Voltage-gated inwardly rectifying potassium channel KCNH2 (Homo sapiens) (Q12809 whole entry, looked up): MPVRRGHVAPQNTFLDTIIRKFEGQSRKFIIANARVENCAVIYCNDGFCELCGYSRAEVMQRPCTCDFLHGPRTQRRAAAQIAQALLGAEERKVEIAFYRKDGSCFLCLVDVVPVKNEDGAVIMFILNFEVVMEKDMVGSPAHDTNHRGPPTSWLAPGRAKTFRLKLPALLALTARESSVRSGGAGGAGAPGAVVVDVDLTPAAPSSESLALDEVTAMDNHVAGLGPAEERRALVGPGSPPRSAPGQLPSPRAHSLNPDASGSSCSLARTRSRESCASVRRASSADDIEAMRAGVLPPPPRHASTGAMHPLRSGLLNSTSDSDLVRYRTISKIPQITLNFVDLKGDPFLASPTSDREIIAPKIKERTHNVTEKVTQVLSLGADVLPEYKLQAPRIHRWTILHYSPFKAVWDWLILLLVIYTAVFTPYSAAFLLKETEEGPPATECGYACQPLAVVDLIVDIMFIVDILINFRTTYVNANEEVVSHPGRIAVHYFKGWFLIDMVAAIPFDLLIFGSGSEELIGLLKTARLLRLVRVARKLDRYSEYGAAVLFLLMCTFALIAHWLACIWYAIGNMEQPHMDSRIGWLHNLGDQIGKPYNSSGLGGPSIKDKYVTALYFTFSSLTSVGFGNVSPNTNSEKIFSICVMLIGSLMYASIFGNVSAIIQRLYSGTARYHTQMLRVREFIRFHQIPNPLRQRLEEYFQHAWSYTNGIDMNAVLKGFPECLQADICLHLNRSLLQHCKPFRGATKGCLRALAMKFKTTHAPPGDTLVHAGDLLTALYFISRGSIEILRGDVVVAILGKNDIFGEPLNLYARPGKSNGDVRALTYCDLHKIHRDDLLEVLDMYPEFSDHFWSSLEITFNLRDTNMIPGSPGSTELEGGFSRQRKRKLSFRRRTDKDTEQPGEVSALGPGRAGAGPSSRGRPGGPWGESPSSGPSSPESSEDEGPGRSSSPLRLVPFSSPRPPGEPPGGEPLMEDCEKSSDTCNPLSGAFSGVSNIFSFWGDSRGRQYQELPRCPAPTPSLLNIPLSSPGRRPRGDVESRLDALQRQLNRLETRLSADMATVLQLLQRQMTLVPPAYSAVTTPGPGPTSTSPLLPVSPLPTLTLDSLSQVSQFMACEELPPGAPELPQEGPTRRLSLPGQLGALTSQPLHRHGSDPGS
Consider `Fc1ccccc1N1CCN(c2cnc3ccccc3n2)CC1`, for which the activity increase over dofetilide control, less the hit threshold is -9% (inactive). Then `Cc1cccc(N2CCN(C(=O)Cc3c(C(=O)O)[nH]c4ccc(Cl)cc34)CC2)c1C`, with -14% (inactive); and `O=C(O)c1ccc(Cl)cc1Nc1nc2cc(Cl)ccc2o1`, with 10% (active).

`CCNC(=O)C/C(C)=N/NC(=O)C(=O)Nc1ccc(CC)cc1`: the activity increase over dofetilide control, less the hit threshold is 9% (active). Under `O=C(COc1ccc2c3c(c(=O)oc2c1)CCC3)N[C@@H](Cc1ccccc1)C(=O)O` stands 9% (active); under `Cc1csc(NC(=S)NC(=O)c2ccccc2)n1`, 10% (active); under `Cc1cc(Cl)c(S(N)(=O)=O)cc1OCC(=O)NC1CCCCC1`, -8% (inactive). With `N#Cc1c(-c2ccc(Cl)cc2)cc(-c2cccs2)nc1SCC(=O)O`, the activity increase over dofetilide control, less the hit threshold was -22% (inactive). Then `COc1ccc(C(=O)NNC(=O)C(=O)Nc2cccc3ccccc23)cc1`, with 51% (active). For the compound `Cc1ccc(/C(O)=C/C(=O)C(=O)NC23CC4CC(CC(C4)C2)C3)cc1`, the activity increase over dofetilide control, less the hit threshold is 10% (active). Then `Oc1c(Cl)cc(Cl)cc1C=Nc1ccc(Br)cc1`, with 8% (active); and `Cc1ccccc1CC(=O)NC1CCN(Cc2ccccc2)CC1`, with -1% (inactive); and `Cc1ccc(CNS(=O)(=O)c2cc3c4c(c2)CCN4C(=O)CC3)cc1`, with -9% (inactive). Under `CCCCn1c(N)c(C(=S)NC(=O)CC(C)(C)C)c(=O)n(C)c1=O` stands -3% (inactive); under `Cc1ccc(C(=O)CC(=O)c2ccccc2C)c(O)c1`, -3% (inactive).

`CCc1ccccc1NC(=O)CC1CS(=O)(=O)CC1CC(=O)Nc1ccccc1CC` (stereo unspecified): the activity increase over dofetilide control, less the hit threshold was -4% (inactive). Then `CCCOc1ccc(C(=O)N(CC(C)C)c2c(N)n(Cc3ccccc3)c(=O)[nH]c2=O)cc1`, with -7% (inactive). Then `COc1ccc(NS(=O)(=O)c2ccc3ccccc3c2)c2ncccc12`, with -20% (inactive); and `O=C(CN1CCN(c2ccc(Cl)cc2)CC1)Nc1ccc(F)cc1`, with -15% (inactive); and `Cc1ccc(Nc2nc(-c3cccs3)cs2)nc1`, with 1% (active).

Consider `OC(CCN1CCOCC1)c1ccccc1` (stereo unspecified), for which the activity increase over dofetilide control, less the hit threshold was -20% (inactive).

Take `NC(=O)C1CCN(C(=O)c2cc3c(s2)CCCC3)CC1`: the activity increase over dofetilide control, less the hit threshold is 9% (active). As for `COc1ccc(C(=O)CC(=O)C(=O)Nc2ccc(Cl)cc2)cc1`, the activity increase over dofetilide control, less the hit threshold was 9% (active). Consider `CCSc1nnc(NC(=O)CC(C)C)s1`, for which the activity increase over dofetilide control, less the hit threshold was 3% (active). Turning to `O=C(NCC(c1cccs1)N1CCOCC1)c1cc(S(=O)(=O)N2CCOCC2)ccc1F` (stereo unspecified), the activity increase over dofetilide control, less the hit threshold was -22% (inactive). As to `CS(=O)(=O)N1CCN(c2ccccc2NC(=O)Nc2cccc(Cl)c2)CC1`, the activity increase over dofetilide control, less the hit threshold was -16% (inactive). Take `COC(=O)c1sccc1NS(=O)(=O)c1ccc(F)cc1F`: the activity increase over dofetilide control, less the hit threshold was 2% (active). Under `O=C(NC(=S)Nc1cc(C(F)(F)F)ccc1Cl)c1ccccc1` stands 1% (active). Then `Cc1cccc(NC(=S)NNC(=O)c2csc3c2CCC(C)C3)c1` (stereo unspecified), with -3% (inactive). Under `CC(C)NC(=S)N/N=C/c1ccc(C(C)(C)C)cc1` stands -13% (inactive).

As to `CCc1cccc(C)c1NC(=O)Cc1ccsc1`, the activity increase over dofetilide control, less the hit threshold was -12% (inactive). Consider `COc1ccc(/C(C)=N/Nc2ccc(C(=O)O)cc2)c(OC)c1`, for which the activity increase over dofetilide control, less the hit threshold was -12% (inactive). For `CCCCc1c(C)[nH]c(C(=O)OCC)c1C`, the activity increase over dofetilide control, less the hit threshold was -14% (inactive). For the compound `C=CCN(c1cccc(C(F)(F)F)c1)S(=O)(=O)c1cccc(C(=O)OCC(=O)Nc2ccccc2)c1`, the activity increase over dofetilide control, less the hit threshold is -6% (inactive). Under `CCOC(=O)C1CCN(C(=O)CCS(=O)(=O)c2ccc3c(c2)CCN3C(=O)CC)CC1` stands -17% (inactive); under `CCCCNC(=O)CC(NS(=O)(=O)c1ccc(C)cc1)c1ccco1` (stereo unspecified), -13% (inactive); under `CCOC(=O)c1[nH]cnc1C(=O)Nc1ccc([N+](=O)[O-])cc1`, -13% (inactive). For `Nc1ccc2nc(-c3cccs3)[nH]c2c1`, the activity increase over dofetilide control, less the hit threshold is -10% (inactive). Regarding `Cc1cc(=O)[nH]c(=S)n1-c1ccccc1`, the activity increase over dofetilide control, less the hit threshold was -14% (inactive). Take `C/C(=N\N1CCN(C2c3ccccc3-c3ccccc32)CC1)c1ccncc1`: the activity increase over dofetilide control, less the hit threshold is -18% (inactive). For `O=C1c2ccccc2C(=O)N1Cc1ccco1`, the activity increase over dofetilide control, less the hit threshold is -8% (inactive). Under `CCc1cc(=O)[nH]c(SCc2ccc(C)cc2)n1` stands -11% (inactive); under `COC(=O)CNC(=S)NC(=O)c1ccc(C(C)(C)C)cc1`, -8% (inactive). Under `O=C(NC(=S)NCCc1ccc(Cl)cc1)c1ccco1` stands -7% (inactive); under `CC(C)(C)NC(=O)C(=O)NNC(=O)c1cccc(Br)c1`, 35% (active).

As for `Cc1nnc(SCC(=O)Nc2nccs2)n1N`, the activity increase over dofetilide control, less the hit threshold is -22% (inactive). Under `Cc1cc(C)cc(-n2c(C)cc(/C=N/NC(=O)CN(c3c(C)cccc3C)S(C)(=O)=O)c2C)c1` stands -1% (inactive).

In the case of `S=c1[nH]c(-c2ccccc2)cs1`, the activity increase over dofetilide control, less the hit threshold was 66% (active). Under `C=CCN1C(=O)C(Cc2ccc(OCC)cc2)SC1=Nc1ccc(C(=O)O)cc1` (stereo unspecified) stands -11% (inactive). Then `Cc1ccc(NC2=CC(=O)OC(C)C2)cc1` (stereo unspecified), with -4% (inactive); and `COc1ccc(C(=O)NC(=S)N2CCC(C)CC2)cc1Br`, with 26% (active).
